Measured values reported in PubChem BioAssay AID1159580 (chemical genetic matrix, 2015).
Values joined by “and” are separate entries in the source; they are usually repeats but may differ in a detail not shown here. Identical values can stand only once. In all, about 5,500 compounds went through this assay and about 2,000 (36%) were called active. About 18% were inconclusive and are not listed. Rule as the data show it: active = normalized growth mostly below about 0.91 (no sharp cut-off); inconclusive = no clear call, values can overlap the other calls; inactive = mostly above about 0.92. Some of the results follow.

Assay: chemical genetic growth profiling, strain panel (AID 1159580);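 also: tested at 20 µM; growth read once vehicle control cultures reached saturation at 30 °C; 1 = growth at the plate median or of vehicle wells; lower values mean less growth of the strain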
Settings: S. cerevisiae deletion strains, growth OD

Measured: normalized growth

Nc1ccc(S(=O)(=O)Nc2ncccn2)cc1
inactive: locus YAL013W, strain DEP1, stronger effect = lower value 0.982 | locus YAL021C, strain ccr4, stronger effect = lower value 0.968 | locus YAL026C, strain drs2, stronger effect = lower value 0.986 | locus YAL030W, strain snc1, stronger effect = lower value 0.994 | locus YBL061C, strain skt5, stronger effect = lower value 0.985 | locus YBR009C, strain hhf1, stronger effect = lower value 0.986 | locus YBR021W, strain FUR4, stronger effect = lower value 0.992 | locus YBR023C, strain chs3, stronger effect = lower value 0.993 | locus YBR171W, strain sec66, stronger effect = lower value 0.973 | locus YBR229C, strain ROT2, stronger effect = lower value 0.96 | locus YBR231C, strain swc5, stronger effect = lower value 1.02 | locus YBR279W, strain paf1, stronger effect = lower value 0.995 | locus YCL011C, strain gbp2, stronger effect = lower value 0.957 | locus YCL016C, strain dcc1, stronger effect = lower value 1.01 | locus YCL029C, strain bik1, stronger effect = lower value 0.991 | locus YCL069W, strain vba3, stronger effect = lower value 0.954 | locus YCR088W, strain abp1, stronger effect = lower value 0.976 | locus YDL005C, strain med2, stronger effect = lower value 0.985 | locus YDL035C, strain GPR1, stronger effect = lower value 0.979 | locus YDL040C, strain nat1, stronger effect = lower value 0.971 | locus YDL074C, strain BRE1, stronger effect = lower value 0.969 | locus YDL101C, strain DUN1, stronger effect = lower value 0.981 | locus YDL134C, strain PPH21, stronger effect = lower value 0.999 | locus YDL185W, strain tfp1, stronger effect = lower value 0.988 | locus YDL192W, strain arf1, stronger effect = lower value 1 | locus YDR001C, strain nth1, stronger effect = lower value 0.965 | locus YDR069C, strain doa4, stronger effect = lower value 0.97 | locus YDR101C, strain arx1, stronger effect = lower value 1.01 | locus YDR137W, strain rgp1, stronger effect = lower value 0.964 | locus YDR150W, strain NUM1, stronger effect = lower value 0.985 | locus YDR159W, strain sac3, stronger effect = lower value 0.955 | locus YDR162C, strain NBP2, stronger effect = lower value 0.996 | locus YDR195W, strain ref2 0.956 | locus YDR297W, strain sur2, stronger effect = lower value 0.975 | locus YDR318W, strain mcm21, stronger effect = lower value 1 | locus YDR334W, strain swr1, stronger effect = lower value 0.935 | locus YDR335W, strain msn5, stronger effect = lower value 0.988 | locus YDR388W, stronger effect = lower value 0.994 | locus YDR392W, strain spt3, stronger effect = lower value 1 | locus YDR502C, strain sam2, stronger effect = lower value 1.01 | locus YEL003W, strain gim4, stronger effect = lower value 0.991 | locus YEL037C, strain rad23, stronger effect = lower value 0.967 | locus YEL061C, strain CIN8 (second series), stronger effect = lower value 0.967 | locus YEL061C, strain CIN8, stronger effect = lower value 0.988 | locus YER015W, strain faa2, stronger effect = lower value 0.994 | locus YER016W, strain bim1, stronger effect = lower value 0.968 | locus YER110C, stronger effect = lower value 0.968 | locus YER111C, strain swi4, stronger effect = lower value 1 | locus YER155C, strain BEM2 (second series), stronger effect = lower value 0.989 | locus YER155C, strain BEM2, stronger effect = lower value 0.991 | locus YER167W, strain BCK2, stronger effect = lower value 0.99 | locus YFR010W, strain ubp6, stronger effect = lower value 0.941 | locus YGL078C, strain dbp3, stronger effect = lower value 1 | locus YGL086W, strain mad1, stronger effect = lower value 0.997 | locus YGL167C, strain pmr1, stronger effect = lower value 0.976 | locus YGL173C, strain kem1, stronger effect = lower value 0.994 | locus YGL227W, strain vid30, stronger effect = lower value 0.995 | locus YGL240W, strain doc1, stronger effect = lower value 0.986 | locus YGL248W, strain PDE1, stronger effect = lower value 0.978 | locus YGL253W, strain hxk2, stronger effect = lower value 0.923 | locus YGR078C, strain PAC10, stronger effect = lower value 0.986 | locus YGR135W, strain pre9, stronger effect = lower value 0.997 | locus YGR252W, strain gcn5, stronger effect = lower value 0.957 | locus YHR013C, strain ard1, stronger effect = lower value 0.984 | locus YHR027C, strain rpn1, stronger effect = lower value 0.988 | locus YHR030C, strain SLT2, stronger effect = lower value 0.999 and 0.97 | locus YHR079C, strain IRE1 (second series), stronger effect = lower value 1 | locus YHR079C, strain IRE1, stronger effect = lower value 0.979 | locus YHR094C, strain hxt1, stronger effect = lower value 0.994 | locus YHR129C, strain ARP1, stronger effect = lower value 0.987 | locus YHR142W, strain chs7, stronger effect = lower value 0.984 | locus YHR200W, strain rpn10, stronger effect = lower value 0.992 | locus YIL066C, strain RNR3, stronger effect = lower value 0.984 | locus YIL073C, strain SPO22, stronger effect = lower value 1.02 | locus YIL125W, strain kgd1, stronger effect = lower value 0.995 | locus YIR030C, strain dcg1, stronger effect = lower value 0.997 | locus YJL092W, strain hpr5, stronger effect = lower value 0.974 | locus YJL095W, strain BCK1 (second series), stronger effect = lower value 0.995 | locus YJL095W, strain BCK1, stronger effect = lower value 0.994 and 0.979 | locus YJL115W, strain asf1, stronger effect = lower value 0.97 | locus YJL129C, strain trk1, stronger effect = lower value 0.984 | locus YJL134W, strain LCB3, stronger effect = lower value 0.993 | locus YJL154C, strain vps35, stronger effect = lower value 0.969 | locus YJL164C, strain tpk1, stronger effect = lower value 0.992 | locus YJL166W, strain qcr8, stronger effect = lower value 0.936 | locus YJL168C, strain set2, stronger effect = lower value 0.992 | locus YJL187C, strain SWE1 (second series), stronger effect = lower value 0.986 | locus YJL187C, strain SWE1, stronger effect = lower value 0.974 | locus YJR043C, strain POL32, stronger effect = lower value 1.01
